A selection: hits, their analogues and other compounds. The true share with any hit is near 3.4%.
MEKK3 PB1 HTS = MEKK3-MEK5 PB1 interaction, increase or decrease | AID 1529 | hit rate 1.4% among 290,000 | binding response (% of control), % at 10 µM | Q99759 | bead-based flow cytometry, Alexa488-MEK5 binding to MEKK3; actives lie on both sides; 0 = blocked by unlabeled MEK5, 100 = vehicle;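 active = binding response more than 3 SD above or below the average of its plate-row segment, actives on both sides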;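 also: Alexa488 bead fluorescence after subtracting the streptavidin-only scavenger bead signal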
MEKK2wt PB1 HTS = raises or lowers MEK5 binding to wildtype human MEKK2 PB1 domain; Q9Y2U5; bead flow cytometry, Alexa488-MEK5 binding to MEKK2 WT; actives lie on both sides; binding response (% of control), % at 10 µM; hit rate 1.1% among 290,000; AID 1531; in the data active = binding response below about 67% or above about 130%
MEKK2 mut-MEK5 = signal of MEK5 binding to mutant human MEKK2 PB1 domain. bead flow cytometry, Alexa488-MEK5 binding to MEKK2 mutant. hit rate 0.35% among 290,000. percent response, % at 10 µM; in the data active = percent response above about 24%, passing the limit was not always enough
NTR1 agonist = activates human neurotensin receptor 1; hit rate 0.17% among 330,000; activation, % at 20 µM; NTR1-U2OS beta-arrestin-GFP spot imaging, agonist mode;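 active = activation at or above 40% of the spot to cytoplasm intensity ratio, with at least 20 cells analyzed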
Target sequence (P30989 whole entry, looked up): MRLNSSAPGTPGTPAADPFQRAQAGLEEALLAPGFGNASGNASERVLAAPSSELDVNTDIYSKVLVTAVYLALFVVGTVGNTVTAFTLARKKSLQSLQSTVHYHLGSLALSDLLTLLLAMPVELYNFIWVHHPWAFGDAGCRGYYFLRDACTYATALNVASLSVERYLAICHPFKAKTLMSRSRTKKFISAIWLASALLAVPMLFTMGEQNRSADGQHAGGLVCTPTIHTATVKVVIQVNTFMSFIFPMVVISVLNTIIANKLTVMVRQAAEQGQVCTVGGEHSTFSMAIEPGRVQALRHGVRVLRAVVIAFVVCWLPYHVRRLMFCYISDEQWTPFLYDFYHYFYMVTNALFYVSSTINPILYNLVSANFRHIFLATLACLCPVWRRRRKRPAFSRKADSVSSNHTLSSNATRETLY
TMEM16A act = mouse TMEM16A channel activation, primary screen; HEK293 TMEM16A/YFP-H148Q/I152L, iodide quench fluorescence; stronger effect = lower value; B-score at 10 µM; hit rate 0.3% among 340,000; AID 623877;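 active = fluorescence-ratio B-score plate-corrected deviation score at least 3 library SD below zero, with starting fluorescence score within 5 deviations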;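 also: channel opened by trigger with iodide after compound preincubation; score built on the fluorescence ratio of max minus min over baseline; more negative score means more quench and so TMEM16A activation or potentiation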
ANO1 block = blocks the mouse calcium-activated chloride channel TMEM16A | HEK293 TMEM16A/YFP iodide influx fluorescence, ionomycin | normalized B-score (activity score, 25-100; higher = stronger inhibition) at 10 µM | hit rate 1.2% among 310,000;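 active = ratio plate-corrected score three or more library SD toward inhibition, starting fluorescence score within five deviations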;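 also: score derived from kinetic fluorescence span divided by baseline fluorescence per well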
MEKK2wt confirm = raises or lowers MEK5 binding to wildtype human MEKK2, retest; shares compounds with MEKK3 PB1 HTS; bead flow cytometry, Alexa488-MEK5 binding to MEKK2 WT; actives lie on both sides; binding response (% of control), % at 10 µM; hit rate 2.4% among 5,900; in the data active = binding response below about 16% or above about 210%; inactive = in between
MEKK2mut confirm = signal of MEK5 binding to mutant human MEKK2, retest; shares compounds with MEKK3 PB1 HTS; bead flow cytometry, Alexa488-MEK5 binding to MEKK2 mutant; percent response, % at 10 µM; hit rate 2% among 5,900; AID 1893; in the data active = percent response mostly above about 71%, no sharp cut-off; inactive = mostly below about 38%;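 also: higher means compound restores mutant binding toward wildtype level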
MEKK3-MEK5 inh = confirmation of inhibitors of MEK5 binding to human MEKK3. shares compounds with MEKK3 PB1 HTS. bead flow cytometry, Alexa488-MEK5 binding to MEKK3; stronger effect = lower value. binding response (% of control), % at 10 µM. hit rate 1.8% among 5,900. AID 1894;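 active = binding response below 72% of control, or above a set upper limit, though filed actives all read lower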
A number is an active result; n = inactive; x = no result shown; [ ] = remark or other dose.

SMILES | MEKK3 PB1 HTS | MEKK2wt PB1 HTS | MEKK2 mut-MEK5 | NTR1 agonist | TMEM16A act | ANO1 block | MEKK2wt confirm | MEKK2mut confirm | MEKK3-MEK5 inh
COc1ccc(C(C(=O)NC2CCCC2)N(C(=O)c2ccoc2C)c2ccccc2)cc1 (centres undefined) | 137 | n | n | n | n | n | n | n | n
COc1cc(Br)c(C2C(C#N)=C(N)Oc3n[nH]c(-c4cccnc4)c32)cc1OC (centres undefined) | n | n | n | n | n | n | x | x | x
O=C1CCN(C(=O)Nc2ccccc2Cl)N1 | 48.0[inhibitor] | n | n | n | n | n | n | n | n
O=C(Nc1ccccc1)/C(=C/c1cccnc1)NC(=O)c1ccco1 | 129 | n | n | n | n | n | n | n | n
CCOc1ccc(/C=C/C(=O)NCCc2ccc(OC)c(OC)c2)cc1 | 147.0 | n | n | n | n | n | n | n | n
Nc1nc(NCC2CCCO2)nc(Nc2ccc(F)cc2)c1[N+](=O)[O-] (centres undefined) | 199 | n | n | n | n | n | n | n | n
CCCc1nnc(NC(=O)CCC(=O)N2CCN(S(=O)(=O)c3ccc(C)cc3)CC2)s1 | n | n | n | n | n | n | x | x | x
N#C/C(=C(/O)COc1ccccc1)c1nc2ccccc2s1 | n | n | n | n | n | n | x | x | x
COc1ccc(NC(=O)C2CCCN(S(=O)(=O)c3ccc4c(c3)CCCN4C(C)=O)C2)cc1Cl (centres undefined) | n | n | n | n | n | n | x | x | x
CC1(C)CC(=O)C2=C(C1)N(c1ncn[nH]1)C(N)=C(C#N)C2c1ccccc1 (centres undefined) | 137 | n | n | n | n | n | n | n | n
CCc1ccc(OCC(=O)NC(=S)Nc2ccc(C(C)=O)cc2)c(Br)c1 | x | x | x | n | n | n | x | x | x
COc1cccc(CC2(CO)CCCN(Cc3ccc(C)s3)C2)c1 (centres undefined) | n | n | n | n | n | n | x | x | x
COCCN1C(=O)/C(=C/c2ccc(N3CCCC3)cc2C)SC1=S | n | 20[inhibitor] | n | n | n | n | n | n | 56
CC(=O)c1cc(-c2ccccc2)n(CCC(=O)NC(C)(C)C)c1C | 25[inhibitor] | 36[inhibitor] | n | n | n | n | n | n | n
CCCC1=C(C(=O)OCC)C(c2ccco2)C(C#N)=C(N)O1 (centres undefined) | n | n | n | n | n | n | x | x | x
COc1ccc(-c2noc(CN3CCOCC3)n2)cc1OC | 1.0[inhibitor] | 0.0[inhibitor] | n | n | n | n | n | n | n
NNc1cc(C(=O)O)ccc1Cl | 55[inhibitor] | 61[inhibitor] | n | n | n | n | n | n | n
Cc1ccc(CCNC(=O)C2CCC(=O)N(Cc3cccc(F)c3)C2)cc1 (centres undefined) | n | n | n | n | n | n | x | x | x
COc1cccc(CC2(CO)CCCN(Cc3cc4ccccc4[nH]3)C2)c1 (centres undefined) | n | 148.0 | n | n | n | n | n | n | n
Cc1ccc(Cc2nnc(SCC(=O)Nc3ccccc3Cl)[nH]c2=O)cc1 | x | x | x | n | n | n | x | x | x
CC(Sc1nc2ccccc2[nH]1)C(=O)O (centres undefined) | n | n | n | n | n | n | x | x | x
CCC(C)N(C)C(=O)c1cc2ccccc2c(-c2ccccc2Cl)n1 (centres undefined) | n | n | n | n | n | n | x | x | x
CC(=O)OC1OCCOC1NC(=S)NCc1ccco1 (centres undefined) | 1.0[inhibitor] | x | n | n | n | n | n | n | n
COc1cccc(C(=O)NC2CCN(CC(=O)Nc3ccccc3Cl)CC2)c1 | n | n | n | n | n | n | x | x | x
CCOCc1c(C(=O)OCC(=O)Nc2ccc(C)c(S(=O)(=O)N(C)C)c2)oc2ccccc12 | 135 | n | n | n | n | n | n | n | n
SMILES | MEKK3 PB1 HTS | MEKK2wt PB1 HTS | MEKK2 mut-MEK5 | NTR1 agonist | TMEM16A act | ANO1 block | MEKK2wt confirm | MEKK2mut confirm | MEKK3-MEK5 inh
N#CCN1C(=S)N=C(Nc2cccc(Cl)c2)C12CCCCC2 | n | n | n | n | n | n | x | x | x
CC(O)c1cc2c(s1)c1cnn(Cc3ccccc3F)c(=O)c1n2C (centres undefined) | x | x | x | n | x | x | x | x | x
CCOc1ccc(OCC(=O)Nc2ccc(OC)cc2[N+](=O)[O-])cc1 | 37[inhibitor] | n | n | n | n | n | n | n | n
CN(C)/N=C/c1c(O)ccc2ccccc12 | n | n | n | n | n | n | x | x | x
O=C(CN1C(=O)NC2(CCCC2)C1=O)NCc1ccccc1 | x | x | x | n | n | x | x | x | x
Cc1noc(C)c1COc1ccccc1C(=O)N(C)Cc1ccc(C(C)(C)C)cc1 | x | x | x | n | n | x | x | x | x
Cc1ccc(CSCCC(=O)NCCC2=CCCCC2)cc1 | 130 | n | n | n | n | n | n | n | n
COc1cc(N2CCCC2)c(OC)cc1/C=C(/C#N)c1ccc(Br)cc1 | n | n | 189 | n | n | n | n | n | n
O=C(Nc1ccccc1Br)c1ccc(N2CCCC2=O)cc1 | x | x | x | n | n | n | x | x | x
CCOC(=O)c1c(-c2ccccc2)oc2ccc(OCC(O)CNCCN(C)C)cc12 (centres undefined) | n | 165 | 31 | n | n | n | n | n | n
CN(Cc1ccccc1)c1ccc(N2C(=O)CCC2=O)cc1[N+](=O)[O-] | n | n | n | n | n | n | x | x | x
Cc1ccc(N/C=C2/Sc3ccccc3NC2=O)cc1 | n | n | n | n | n | n | x | x | x
CCc1ccc(-c2nc(CN3CCC(C(=O)NCc4ccc(F)cc4)CC3)c(C)o2)cc1 | n | 145 | n | n | n | n | n | n | n
Cc1ccc2nc(-c3ccc(NC(=S)NCCC(C)C)cc3)sc2c1 | n | n | n | n | n | n | x | x | x
CC(C)CC(NC(=O)C(NC(=O)C1CCC(=O)N1C(=O)OCc1ccccc1)C(C)C)C(=O)N1CCCC1C(N)=O (centres undefined) | n | n | n | n | n | n | x | x | x
COc1ccc(OC(=O)c2ccc(OC)c(S(=O)(=O)N3CCOCC3)c2)cc1 | n | n | n | n | n | n | x | x | x
O=C(CN(Cc1ccc(F)cc1)C(=O)c1ccco1)NCc1ccc(F)cc1 | 0.0[inhibitor] | 0.0[inhibitor] | n | n | n | n | n | n | n
Cc1ccc(C2=C(O)c3ccccc3C(=O)C2=O)cc1 | n | n | n | n | n | n | x | x | x
CC1=N/C(=C\c2ccccc2Cl)C(=O)O1 | x | x | x | n | n | n | x | x | x
Clc1cccc(CNCCCSc2ncccn2)c1 | n | 139.0 | 27.0 | n | n | n | n | n | n
Fc1ccc2nc(C(F)(F)F)cc(N3CCOCC3)c2c1 | n | n | n | x | n | n | x | x | x
Cc1ccccc1OCC(=O)N/N=C/c1cccc(Oc2ccc([N+](=O)[O-])cc2[N+](=O)[O-])c1 | 132 | n | n | n | n | n | n | n | n

Source: PubChem (several laboratories)
